According to PubChem BioAssay (Tox21):
Inconclusive results are not listed. Where a call stands in place of a potency, no number is given. Calls of active or inactive are those of the source. Unless noted, calls follow the shape of the dose curve; as a rule, active = well fitted curve in the direction sought with a large enough effect in the repeat runs; inconclusive = weak or mixed curves; inactive = no such curve, though single readings can be large; an effect the other way counts as inactive or inconclusive. Positions of bridges follow the written chain, without caps; N, C: chain ends. Non-standard residues stand in square brackets, D forms with d. Residues, ends and D or L forms follow the SMILES beside them. ξ: configuration not given here. *: point of attachment. d(aThr) = C[C@@H](O)[C@@H](N)C(=O)O; ξThr(3R) = C[C@@H](O)C(N)C(=O)O; X3 = CC[C@@H](C)CCCCC(=O)*; dDab = NCC[C@@H](N)C(=O)O

Columns and labels:
[1] = qHTS assay for small molecules that induce genotoxicity in human embryonic kidney cells expressing luciferase-tagged ATAD5 (AID 651632); also: nearly all actives have a fitted effect of over 15% in size
How it was run: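 A rise in luciferase signal from ATAD5-tagged HEK293T cells marks genetic stress. Cells were exposed to compounds for 16 hr at 37C, 5% CO2, then luciferase was quantified after a 30 min room-temperature incubation with Amplite.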

[2] = qHTS assay for small molecules that induce genotoxicity in human embryonic kidney cells expressing luciferase-tagged ATAD5 - cell viability (AID 651634; calls by dose curve; also: nearly all actives have a fitted effect of over 25% in size; also: potency is read from the fitted curve at half-maximal effect)
How it was run: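 Cytotoxicity counter-readout: after 15.5 hr compound treatment at 37C, live-cell protease activity in ATAD5-luciferase HEK293T cells measured by CellTiter-Fluor fluorescence, 30 min development at 37C.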

[3] = qHTS assay for small molecule disruptors of the mitochondrial membrane potential - cell viability (AID 720634; calls by dose curve;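 also: human HepG2 liver cancer cells; series mostly up to about 83 µM; nearly all actives have a fitted effect of over 20% in size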)
How it was run: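 Cytotoxicity was quantified from ATP content by CellTiter-Glo luminescence in the same wells as the MMP dye read-out. HepG2 (2,000 cells/well) were plated overnight and exposed to compounds for 1 hr at 37 C.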

[4] = qHTS assay to test for compound auto fluorescence at 590 nm (red) in HepG2 cells (AID 720674)
How it was run: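 Seeding: 2,000 HepG2 cells/well, MEM/10% FBS, overnight 37 C. Dosing: compound vs DMSO. Incubation: 1 hr, 37 C, 5% CO2. Read: fluorescence 540 ex/590 em, Rose Bengal sodium as red reference.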

[5] = qHTS assay to test for compound auto fluorescence at 535 nm (green) in HepG2 cells (AID 720675)
[6] = qHTS assay to test for compound auto fluorescence at 460 nm (blue) in HEK293 cells (AID 720678)
How it was run: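 Auto fluorescence in the blue band was quantified as triamterene equivalency. HEK293 cells were seeded at 2,000/well, dosed after a 4-5 hr attachment, and kept overnight at 37C before the 405/460 nm reading.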

[7] = qHTS assay to test for compound auto fluorescence at 590 nm (red) in HEK293 cells (AID 720679)
How it was run: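 Autofluorescence equivalency to Rose Bengal sodium, 540/590nm, in HEK293 cells exposed overnight to 23 nL compound per well.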

[8] = qHTS assay for small molecule agonists of the p53 signaling pathway - cell viability (AID 651633; calls by dose curve;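 also: p53RE-bla HCT reporter cells with a stable beta-lactamase p53 reporter; series mostly up to about 83 µM; nearly all actives have a fitted effect of over 30% in size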)
How it was run: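 p53RE-bla cells were treated with compound for 16 hours at 37 C. Cytotoxicity was then measured as CellTiter-Glo luminescence after 30 min at room temperature.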

[9] = qHTS assay for small molecule disruptors of the mitochondrial membrane potential (AID 720635); also: potency is read from the fitted curve at half-maximal effect
How it was run: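 HepG2 cells exposed to compound 1 hr at 37C, then Mito-MPS dye 30 min. Ratio read of aggregate (540/590 nm) versus monomer (490/535 nm) fluorescence.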

Row | SMILES | Potency [1] | Potency [2] | Potency [3] | Potency [4] | Potency [5] | Potency [6] | Potency [7] | Potency [8] | Potency [9]
1 | CCc1ccc2c(c1)N(CC(C)CN(C)C)c1ccccc1S2 (stereo unspecified) | inactive | 33.5 µM (active) | inactive | inactive | inactive | inactive | inactive | – | –
2 | CN(C)c1ccc(C(=C2C=CC(=[N+](C)C)C=C2)c2c(O)c(S(=O)(=O)[O-])cc3cc(S(=O)(=O)O)ccc23)cc1 | inactive | – | inactive | inactive | inactive | inactive | inactive | inactive | –
3 | CCN(CC)CCOc1ccc(-c2nc3cc(Cl)ccc3s2)cc1 | inactive | inactive | inactive | inactive | inactive | inactive | inactive | – | –
4 | CO[C@H]1C[C@@H]2CC[C@@H](C)[C@@](O)(O2)C(=O)C(=O)N2CCCC[C@H]2C(=O)O[C@H]([C@H](C)C[C@@H]2CC[C@@H](OCCO)[C@H](OC)C2)CC(=O)[C@H](C)/C=C(\C)[C@@H](O)[C@@H](OC)C(=O)[C@H](C)C[C@H](C)/C=C/C=C/C=C/1C | inactive | 29.8 µM (active) | inactive | inactive | inactive | inactive | inactive | – | 21.1 µM (active)
5 | NC(N)=NCC1COc2ccccc2O1 (stereo unspecified) | inactive | inactive | inactive | inactive | – | inactive | inactive | – | inactive
6 | O=C(O)c1cc(N=Nc2ccc(O)c(C(=O)O)c2)ccc1O | inactive | inactive | inactive | inactive | inactive | inactive | inactive | – | inactive
7 | O=[n+]1ccn([O-])c2ccccc21 | inactive | inactive | inactive | inactive | inactive | inactive | inactive | – | inactive
8 | O=P(O)(O)OC[C@H](O)CO | inactive | inactive | inactive | inactive | inactive | inactive | inactive | – | inactive
9 | C/C1=C2N=C(/C=C3N=C(/C(C)=C4\[N-][C@@](C)([C@@H]5N=C1[C@](C)(CCC(=O)NCC(C)OP(=O)(O)O[C@H]1[C@@H](O)[C@@H](n6cnc7cc(C)c(C)cc76)O[C@@H]1CO)[C@H]5CC(N)=O)[C@@](C)(CC(N)=O)[C@@H]4CCC(N)=O)[C@@](C)(CC(N)=O)[C@@H]\3CCC(N)=O)C(C)(C)[C@@H]/2CCC(N)=O.CC(=O)O.[Co] (stereo partly specified) | inactive | – | inactive | inactive | inactive | inactive | inactive | inactive | –
10 | CCC[C@@H]1C[C@@H](C(=O)N[C@@H]([C@H]2O[C@H](SC)[C@H](O)[C@@H](O)[C@H]2O)[C@H](C)Cl)N(C)C1 | inactive | inactive | inactive | inactive | inactive | inactive | inactive | – | inactive
11 | CCCCCCC(=O)O[C@H]1CC[C@H]2[C@@H]3CCc4cc(O)ccc4[C@H]3CC[C@]12C | inactive | inactive | inactive | inactive | inactive | inactive | inactive | – | 11.9 µM (active)
12 | NCCC(=O)[N-][C@@H](Cc1cnc[nH]1)C(=O)O.[Zn] | inactive | inactive | inactive | inactive | inactive | inactive | inactive | – | inactive
13 | C=C[C@]1(C)C[C@@H](OC(=O)CSC(C)(C)CNC(=O)[C@H](N)C(C)C)[C@]2(C)[C@H](C)CC[C@]3(CCC(=O)[C@H]32)[C@@H](C)[C@@H]1O | inactive | – | inactive | inactive | inactive | inactive | inactive | inactive | –
14 | CN1CCN(C(c2ccccc2)c2ccc(Cl)cc2)CC1 (stereo unspecified) | inactive | – | inactive | inactive | inactive | inactive | inactive | inactive | –
15 | C#C[C@]1(O)CC[C@H]2[C@@H]3CCC4=CCCC[C@@H]4[C@H]3C(=C)C[C@@]21CC | inactive | inactive | inactive | inactive | inactive | inactive | inactive | – | 21.1 µM (active)
16 | CC[C@@H](C)CCCCC(=O)N[C@H](CCN)C(=O)N[C@@H](C(=O)N[C@H](CCN)C(=O)N[C@@H]1CCNC(=O)C([C@@H](C)O)NC(=O)[C@@H](CCN)NC(=O)[C@@H](CCN)NC(=O)[C@@H](CC(C)C)NC(=O)[C@@H](Cc2ccccc2)NC(=O)[C@@H](CCN)NC1=O)[C@@H](C)O (stereo partly drawn) (X3-[dDab][d(aThr)][dDab][dDab][dDab][dF][dL][dDab][dDab][ξThr(3R)]; lactam 4-C) | inactive | inactive | inactive | inactive | – | inactive | inactive | – | inactive
17 | CC1(C)S[C@@H]2[C@H](NC(=O)[C@H](NC(=O)N3CCN(S(C)(=O)=O)C3=O)c3ccccc3)C(=O)N2[C@H]1C(=O)O | inactive | inactive | inactive | inactive | inactive | inactive | inactive | – | inactive
18 | CCC(=O)O[C@@H]1CC(=O)O[C@H](C)C/C=C/C=C/[C@H](O)[C@H](C)C[C@H](CC=O)[C@H](O[C@@H]2O[C@H](C)[C@@H](O[C@H]3C[C@@](C)(O)[C@@H](OC(=O)CC)[C@H](C)O3)[C@H](N(C)C)[C@H]2O)[C@H]1OC | inactive | inactive | inactive | inactive | inactive | inactive | inactive | – | inactive
19 | CCCCCCCCCCCCCCCC(=O)O[C@@H]1CC(C)=C(/C=C/C(C)=C/C=C/C(C)=C/C=C/C=C(C)/C=C/C=C(C)/C=C/C2=C(C)C[C@@H](OC(=O)CCCCCCCCCCCCCCC)CC2(C)C)C(C)(C)C1 | inactive | inactive | inactive | inactive | inactive | inactive | inactive | – | inactive
20 | CC1=C[C@H](O)CC(C)(C)[C@H]1/C=C/C(C)=C/C=C/C(C)=C/C=C/C=C(C)/C=C/C=C(C)/C=C/C1=C(C)C[C@@H](O)CC1(C)C | inactive | inactive | inactive | inactive | inactive | inactive | inactive | – | –
